Measured values from ChEMBL document CHEMBL4513216, “Probing the Open Global Health Chemical Diversity Library for Multistage-Active Starting Points for Next-Generation Antimalarials” (ACS Infect Dis, 2020).
Out of some 65,000 compounds screened, about 2,100 (3.2%) showed an effect of 50% or more. The median lay at about -52%. Many of the other results were omitted from the sample, so strong results are more common in it than they were.

test system: Plasmodium falciparum; assay: Screen against P. falciparum Asexual Blood Stage (ABS), at 5uM; type: functional, Dd2; conditions: tested at 5 uM

Question: Which INHIBITION does the source give for `Cc1nc(CC(=O)N2CCN(C)CC2c2ccccc2)cs1` (configuration not stated) here?
Answer: The INHIBITION was -76.9%.

Question: With `c1ccc(NC[C@@H]2CCC[C@@H]3CN(Cc4cccnc4)C[C@@H]32)nc1` as the molecule, how does the INHIBITION read?
Answer: The INHIBITION was 75%.

Question: How did the INHIBITION turn out when `Cc1ncccc1OCC(=O)N1CCN[C@H]2CS(=O)(=O)C[C@H]21` was run?
Answer: Its INHIBITION is -151%.

Question: `NCC1(c2cccc(Br)c2)CCOCC1` was tested. Which INHIBITION did it give?
Answer: The INHIBITION was 79.5%.

Question: `COCCN1CCN(Cc2ccncc2)[C@H]2CS(=O)(=O)C[C@H]21` was tested. Which INHIBITION did it give?
Answer: The INHIBITION was -111%.

Question: For `O=C(NCc1ccncc1)C1=NOC2(CCCNC2)C1` (configuration not stated), which INHIBITION is on record?
Answer: Its INHIBITION is -6.12%.

Question: Which INHIBITION does the source give for `CCC(O)CN1CCN(C(=O)Cc2ccc(C)nc2)CC1` (configuration not stated) here?
Answer: Its INHIBITION is 36.3%.

Question: Which INHIBITION does the source give for `Cc1[nH]c2ccc(CNC3CCN(Cc4ccccn4)CC3)cc2c1C` here?
Answer: Its INHIBITION is 93.6%.

Question: For `COc1cc(N2C[C@H]3CCN(CCN4CCCC4)C[C@H]3C2)ncn1`, which INHIBITION is on record?
Answer: Its INHIBITION is -52.5%.

Question: `CC(C)=CCN1CCC2(CC1)c1ccccc1[C@@H](N1CCSCC1)[C@@H]2O` was tested. Which INHIBITION did it give?
Answer: The INHIBITION was 78.5%.

Question: For `Fc1cnc(N2CCO[C@H]3CN(CC4CCC4)C[C@H]32)nc1`, which INHIBITION is on record?
Answer: Its INHIBITION is -80%.

Question: How did the INHIBITION turn out when `CCN1C[C@@H]2[C@@H](OC)CCN(C(=O)Cc3ccsc3)[C@@H]2C1` was run?
Answer: The INHIBITION was 60%.

Question: How did the INHIBITION turn out when `Cc1nnc([C@H]2C[C@@H]3CCN(Cc4cc(C)on4)C[C@H]3O2)[nH]1` was run?
Answer: The INHIBITION was -33.8%.

Question: How did the INHIBITION turn out when `Cc1ccc(CN2C[C@H]3OC(=O)N(Cc4ccccn4)[C@H]3C2)o1` was run?
Answer: The INHIBITION was -74.6%.

Question: Which INHIBITION does the source give for `c1ccc(COC2C[C@@H]3CN(Cc4cccnc4)C[C@@H]3C2)cc1` (some centres not stated) here?
Answer: The INHIBITION was -9.68%.

Question: For `COc1c(Br)cc(Br)cc1CNC(C)Cn1cccn1` (configuration not stated), which INHIBITION is on record?
Answer: The INHIBITION was 17.9%.

Question: Which INHIBITION does the source give for `O=C1CC2(CCN(CC3CC3)C2)CN1c1cccnc1` (configuration not stated) here?
Answer: Its INHIBITION is -58.5%.

Question: How did the INHIBITION turn out when `c1ccc(CNc2ncc(CN3CC[C@@H]4CC[C@H](C3)N4)cn2)cc1` was run?
Answer: Its INHIBITION is -65%.

Question: How did the INHIBITION turn out when `CS(=O)(=O)N1CCC(Nc2ccc(C#N)c(C(F)(F)F)c2)CC1` was run?
Answer: The INHIBITION was -14.2%.

Question: For `CCOCC(O)CN1CCN(C(=O)Cc2ccc(C)nc2)CC1` (configuration not stated), which INHIBITION is on record?
Answer: The INHIBITION was -7.76%.

Question: Which INHIBITION does the source give for `Cc1ccc(-c2nc(CNC(C)CCO)[nH]c2-c2ccccn2)cc1` (configuration not stated) here?
Answer: The INHIBITION was 86%.

Question: `CC(C)(C)n1cc(C2=CCN(CCc3ccccc3)CC2)cn1` was tested. Which INHIBITION did it give?
Answer: The INHIBITION was 68%.

Question: Which INHIBITION does the source give for `Cc1ccc(-n2nnc(CC(=O)N3CCN(C(C)C)CC3)c2C)cc1` here?
Answer: The INHIBITION was -42.3%.

Question: For `O=C(NC1CC1)[C@H]1CN(Cc2ccccc2)C[C@@H]1C(=O)c1ccccc1`, which INHIBITION is on record?
Answer: The INHIBITION was -154%.

Question: With `O=C(Nc1cccc(F)c1)N1CCC(CO)(Nc2ccccc2)CC1` as the molecule, how does the INHIBITION read?
Answer: Its INHIBITION is -35.15%.

Question: How did the INHIBITION turn out when `Cc1cnc(Nc2cccc(C3CCCN3Cc3cn(C)nc3C)n2)s1` (configuration not stated) was run?
Answer: The INHIBITION was 89.8%.

Question: Which INHIBITION does the source give for `Cc1ccc(CCN[C@@H]2c3ccccc3C3(CCNCC3)[C@H]2O)s1` here?
Answer: Its INHIBITION is 87.1%.

Question: `CN(Cc1cccc(F)c1)C(=O)CN1CCCC1CCc1ccccc1` (configuration not stated) was tested. Which INHIBITION did it give?
Answer: The INHIBITION was 75%.

Question: `O=C1CC[C@@H]2[C@@H](CCN2Cc2ccncc2)N1c1ccccc1` was tested. Which INHIBITION did it give?
Answer: The INHIBITION was -11.8%.

Question: `CCS(=O)(=O)c1nnc([C@@H](N)Cc2ccccc2)o1` was tested. Which INHIBITION did it give?
Answer: Its INHIBITION is -131%.

Question: For `CC(C)N1[C@H](CN(C)C)C[C@@H]2CN(c3ncc(F)cn3)CC[C@@H]21`, which INHIBITION is on record?
Answer: Its INHIBITION is 25.4%.

Question: With `O=C(NC[C@H]1C[C@@H]2CCN1C[C@@H]2CN1CCCCC1)Nc1ccccc1` as the molecule, how does the INHIBITION read?
Answer: The INHIBITION was -34.9%.

Question: For `O=S(=O)(C1CC1)N1CCOC2(CCCN(Cc3ccccn3)C2)C1` (configuration not stated), which INHIBITION is on record?
Answer: Its INHIBITION is -97.5%.

Question: For `O=C(c1ccoc1)N1CCC2(CC1)C(=O)N(CC1CC1)c1ccccc12`, which INHIBITION is on record?
Answer: The INHIBITION was 74.7%.

Question: Which INHIBITION does the source give for `Clc1cccc(C2CCN(c3ncnc4c3CCNC4)C2)c1` (configuration not stated) here?
Answer: The INHIBITION was 79.6%.

Question: With `CCCN1CCC[C@]2(CCC(=O)N2Cc2ccncc2)[C@H]1CC` as the molecule, how does the INHIBITION read?
Answer: Its INHIBITION is -97.5%.

Question: With `COc1ccc(CNCc2ccnc(N3CCCC3)c2)c(OC)c1` as the molecule, how does the INHIBITION read?
Answer: The INHIBITION was 73.6%.

Question: Which INHIBITION does the source give for `COc1cccc(CC(C)NC(=O)NCc2ccn(C)c2)c1` (configuration not stated) here?
Answer: Its INHIBITION is -91.8%.

Question: For `CCCNc1cc(-c2c[nH]nc2C2CCN(C(=O)C3CCC3)C2)ccn1` (configuration not stated), which INHIBITION is on record?
Answer: The INHIBITION was 92.5%.

Question: `Cc1[nH]c2ccccc2c1-c1ccnc(NCCN2CCOCC2)n1` was tested. Which INHIBITION did it give?
Answer: The INHIBITION was 82.5%.

Question: For `CN1[C@@H](C(=O)NCC2CC2)C[C@@H]2CN(c3ncccn3)C[C@@H]21`, which INHIBITION is on record?
Answer: Its INHIBITION is 13.9%.

Question: For `CN1CCCC(c2cccc(-c3cccc(C(F)(F)F)c3)n2)C1` (configuration not stated), which INHIBITION is on record?
Answer: The INHIBITION was 73.7%.

Question: For `CC(C)COc1ccc(C2SCC(=O)Nc3c2c(=O)[nH]n3C(C)C)cc1` (configuration not stated), which INHIBITION is on record?
Answer: The INHIBITION was -35.2%.

Question: Which INHIBITION does the source give for `Cc1nn(C)c2nc(N3CCCCC3c3cccnc3)sc12` (configuration not stated) here?
Answer: The INHIBITION was -114%.

Question: How did the INHIBITION turn out when `Cn1cc(CN2CCC[C@]3(C[C@H](Oc4ccccn4)CO3)C2)cn1` was run?
Answer: The INHIBITION was -23.8%.

Question: Which INHIBITION does the source give for `CCCc1nnc2sc(C3CCN(CC)CC3)nn12` here?
Answer: The INHIBITION was -55.6%.

Question: Which INHIBITION does the source give for `CN1C(Cn2cccn2)C[C@@H]2CN(Cc3cccnc3)CC[C@@H]21` (some centres not stated) here?
Answer: The INHIBITION was 11.2%.

Question: Which INHIBITION does the source give for `c1cnnc(N2CCCC2CNc2ncnc3sccc23)c1` (configuration not stated) here?
Answer: The INHIBITION was 82%.

Question: `Clc1cccc2c3c([nH]c12)CCN(Cc1cc2n(n1)CCNC2)C3` was tested. Which INHIBITION did it give?
Answer: Its INHIBITION is 79.1%.

Question: Which INHIBITION does the source give for `Cc1ccc(C2(CN(C)Cc3sccc3C)CCNCC2)nc1` here?
Answer: The INHIBITION was 77.4%.

Question: Which INHIBITION does the source give for `COCC1CC2(CCN(Cc3cccc(C#N)c3)CC2)CN1C(C)C` (configuration not stated) here?
Answer: The INHIBITION was 73.2%.

Question: With `CCOc1ccc(Cl)cc1C1CCCN1` (configuration not stated) as the molecule, how does the INHIBITION read?
Answer: The INHIBITION was 87.7%.

Question: Which INHIBITION does the source give for `COc1ccc2ncn(Cc3ncc[nH]3)c(=O)c2c1` here?
Answer: The INHIBITION was -84.2%.

Question: For `Cc1cn2c(n1)C(CNCC1=Cc3cc(Cl)ccc3OC1)CCC2` (configuration not stated), which INHIBITION is on record?
Answer: Its INHIBITION is 88.2%.

Question: Which INHIBITION does the source give for `O=C(C1CCN(S(=O)(=O)N2CCCC2)CC1)N1CCC2(CC1)OCCO2` here?
Answer: Its INHIBITION is -133%.

Question: How did the INHIBITION turn out when `Cc1nc(CN2CCO[C@H]3CN(C(=O)c4ccncc4)C[C@H]32)cs1` was run?
Answer: Its INHIBITION is -109%.

Question: Which INHIBITION does the source give for `CN(C)[C@@H]1CCN(C(=O)Cc2cccs2)[C@H]1Cc1cnn(C)c1` here?
Answer: The INHIBITION was -4.87%.

Question: Which INHIBITION does the source give for `CC(=O)c1cn(CC(=O)N2CCC3(CC2)OCCO3)c2ccccc12` here?
Answer: Its INHIBITION is -61.4%.

Question: With `Cc1cccc(OC(C)C(=O)NCC2(N(C)C)CCCC2)c1` (configuration not stated) as the molecule, how does the INHIBITION read?
Answer: The INHIBITION was 81.4%.

Question: For `CC[C@H](C)[C@@H](CO)NC(C)Cc1ccc(C)cc1` (some centres not stated), which INHIBITION is on record?
Answer: Its INHIBITION is 31.8%.

Question: How did the INHIBITION turn out when `OCCN1CCOC2(CCCN(c3ncc(F)cn3)C2)C1` (configuration not stated) was run?
Answer: Its INHIBITION is 11%.

Question: How did the INHIBITION turn out when `N#Cc1ccc(NC2CCN(c3ncccn3)CC2)cc1Cl` was run?
Answer: The INHIBITION was -47.7%.

Question: `Fc1cnccc1CN1CCC2(CCN2c2ncccn2)C1` (configuration not stated) was tested. Which INHIBITION did it give?
Answer: The INHIBITION was -10.7%.

Question: How did the INHIBITION turn out when `CCc1nnc(C(C)N2CCCN(C(=O)Oc3ccccc3)CC2)o1` (configuration not stated) was run?
Answer: The INHIBITION was -87.2%.

Question: Which INHIBITION does the source give for `Cn1ccnc1CN1CCN2C[C@H](OCc3cccnc3)C[C@H]2C1` here?
Answer: Its INHIBITION is -52.6%.

Question: Which INHIBITION does the source give for `CC(=O)N1CCN(Cc2ccncc2)CC2(CC(=O)N(C)C2)C1` (configuration not stated) here?
Answer: Its INHIBITION is -18.8%.

Question: Which INHIBITION does the source give for `c1cc(COC[C@]23COC[C@H]2CN(CC2CCC2)C3)ccn1` here?
Answer: The INHIBITION was -81.5%.
